Results filed as inconclusive are left out. Where a call stands in place of a potency, no number is given. Activity calls are given as the source filed them. Calls follow the shape of the dose curve; as a rule, active = well fitted inhibition curve with a large enough effect; inconclusive = small, poorly fitted or top-dose-only effect; inactive = flat fitted curve, though single readings scatter.
test: P-glycoprotein substrates identified in KB-8-5-11 adenocarcinoma cell line, qHTS therapeutic library screen (AID 1346987); details: KB-8-5-11 (P-gp overexpressing) viability, CellTiter-Glo, 72 h; series mostly up to 44.5 µM; also: nearly all actives have a fitted effect of over 65% in size
How it was run: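 Compounds are pinned in dose-response onto KB-8-5-11 cells (500 cells/well, colchicine-free medium) and left 72 h at 37 degree C. CellTiter-Glo luminescence then yields AC50 values.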
Potency is read from the fitted curve at half-maximal effect.

Q: Which Potency does the source give for `C[C@]12C=C[C@@]3(CCC4[C@](C)(CO)CCC[C@@]4(C)C3CC1)C2` (stereo not given in full) here?
A: inactive

Q: With `C[C@@H]1CC[C@]2(C(=O)OC3OC(CO)C(O)C(O)C3O)CC[C@]3(C)C(=CCC4[C@@]5(C)CC[C@H](O)[C@](C)(C(=O)O)C5CC[C@]43C)C2[C@]1(C)O` (stereo not given in full) as the compound, how does the Potency read?
A: inactive

Q: With `C=CC(=O)Nc1cc(Nc2ncc(Cl)c(-c3c[nH]c4ccccc34)n2)c(OC)cc1N(C)CCN(C)C` as the compound, how does the Potency read?
A: 5.17 µM (active)

Q: For `Cc1cc(C(=O)N2Cc3cnn(C)c3Nc3ccccc32)ccc1CNC(=O)N1CCC[C@H]1C(=S)N1CCCN(C)CC1`, which Potency is on record?
A: inactive

Q: With `O=C1C=CC(O)(/C=C/C(=O)OC[C@H]2O[C@@H](Oc3ccc(O)cc3)[C@H](O)[C@@H](O)[C@@H]2O)C=C1` as the compound, how does the Potency read?
A: inactive

Q: With `COc1ccc(C2(O)CCC(N3CC[C@@H](NC(=O)CNC(=O)c4cccc(C(F)(F)F)c4)C3)CC2)cn1` (stereo not given in full) as the compound, how does the Potency read?
A: inactive

Q: Which Potency does the source give for `CO[C@H]1C[C@@H]2CC[C@@H](C)[C@@](O)(O2)C(=O)C(=O)N2CCCC[C@H]2C(=O)O[C@H]([C@H](C)C[C@H]2CC[C@@H](OP(C)(C)=O)[C@H](OC)C2)CC(=O)[C@H](C)/C=C(\C)[C@@H](O)[C@@H](OC)C(=O)[C@H](C)C[C@H](C)/C=C/C=C/C=C/1C` here?
A: inactive

Q: With `CC1(O)CC(O)C2(O)C=COC(O[C@@H]3O[C@H](CO)[C@@H](O)[C@H](O)[C@H]3O)C12` (stereo not given in full) as the compound, how does the Potency read?
A: inactive

Q: Which Potency does the source give for `C=CC1C(OC2OC(CO)C(O)C(O)C2O)OC=C(C(=O)OC)C1CC1CC(=O)CC(CCc2ccc(O)cc2)O1` (stereo not given) here?
A: inactive

Q: For `CCOc1cc(N2CCC(O)CC2)ccc1Nc1ncc2c(n1)N(C1CCCC1)CCC(=O)N2C`, which Potency is on record?
A: 11.6 µM (active)

— PubChem BioAssay (NCATS)
